Screening results deposited in PubChem by National Center for Advancing Translational Sciences (NCATS).
The list is not random: actives were taken first. Their share in the collection is about 8%.
LASV entry inh: blocks Lassa virus binding to or entry into cells. 300,000 tested, 1.2% active. Lassa virus pseudotype entry inhibition, cell reporter. Potency, µM (titrated, usually from 37.9 µM), without a hit: at the highest dose activity change, negative = inhibition, usual class: inhibitors; calls by dose curve; tested in HEK293 cells; note: potency is the fitted concentration of half-maximal effect; % is set by controls: 0 for no effect and ±100 for the full control effect; nearly all actives have a fitted effect of over 50% in size
SARS PLpro yeast: blocks SARS-CoV papain-like protease in a yeast assay; 330,000 tested, 0.19% active; S. cerevisiae expressing SARS-CoV PLpro, growth rescue; Potency, µM (titrated, usually from 32.9 µM), inactives show at the highest dose activity, positive = growth rescue, most hits filed as activators; calls by dose curve; note: potency is the fitted concentration of half-maximal effect; 0% is about no effect; nearly all actives have a fitted effect of over 55% in size
FMDV antiviral: blocks foot and mouth disease virus; FMDV antiviral cell-based qHTS; Potency, µM (doses to about 57.9 µM), without a hit: at the highest dose activity change, negative = inhibition, most hits filed as inhibitors; 410,000 tested, 1.2% active; calls by dose curve; tested in HEK293T cells; note: read-out not given here; potency is the fitted concentration of half-maximal effect; % is set by controls: 0 for no effect and ±100 for the full control effect; nearly all actives have a fitted effect of over 45% in size
HCMV antiviral: blocks human cytomegalovirus replication; HFF cells, HCMV-luciferase reporter, 72 h; hits give low values; activity change, negative = inhibition, % at 57.5 µM; 410,000 tested, 4.5% active; AID 1259415; in the data active = activity change below about -60%; inconclusive = no clear call, values can overlap the other calls; inactive = above about -39%; note: % is set by controls: 0 for no effect and ±100 for the full control effect
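Luciferase read-out from HCMV-luciferase-infected HFFs (MOI 1 PFU/cell) 72 h post infection at 37C; compounds added after 16 h cell attachment; activity normalized between buffer-only basal and Salinomycin (10uM) inhibitor controls.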
MARV entry inh: blocks Marburg virus binding to or entry into cells; Marburg virus pseudotyped entry inhibition, cell reporter; Potency, µM (top dose mostly 37.8 µM), without a hit: at the top dose activity change, negative = inhibition, usual class: inhibitors; 300,000 tested, 1.8% active; calls by dose curve; tested in HEK293 cells; note: potency is the fitted concentration of half-maximal effect; % is set by controls: 0 for no effect and ±100 for the full control effect
HCV inhibitor: HCV inhibition. Huh7.5.1 HCVcc-Cre infection, luciferase reporter, 44 h. Potency, µM (top dose mostly 41.8 µM), for the others: at the highest dose activity change, negative = inhibition, most hits filed as inhibitors. 340,000 tested, 3.4% active; active = well fitted inhibition curve with a large enough effect; inconclusive = small, poorly fitted or top-dose-only effect, or another doubt; inactive = no such curve, though single readings can be large or run the other way; note: potency is the fitted concentration of half-maximal effect; % is set by controls: 0 for no effect and ±100 for the full control effect
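Cells seeded at 1,000/well and cultured 4 h, then compounds added followed by HCVcc-Cre virus (~0.5 moi). After 44 h further culture, luciferase substrate was added, plates held 15 min at room temperature, and luminescence read for 15 sec.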
Numbers without * were called inactive; ? = inconclusive; nt = no result given; ! = not confirmed by another sample; [ ] = remark or other dose.

SMILES | LASV entry inh | SARS PLpro yeast | FMDV antiviral | HCMV antiviral | MARV entry inh | HCV inhibitor
COC(=O)c1sc2ncccc2c1OCc1ccccc1Cl | -12% | -3% | -1% | 26 | -1% | ?
CCC(Sc1nc2ccncc2[nH]1)C(=O)Nc1ccc(F)cc1 (stereo not given) | 9%[46.1 µM] | nt | -30% | -6 | ? | nt
CCN(CC)CCNc1ncnc2c1sc1nc(N3CCCC3)c3c(c12)CC(C)(C)OC3 | ? | -1% | ? | -25 | ? | 2µM*
Cc1cc(C)cc(C(=O)N(C)C2CCCN(Cc3ccccc3F)C2)c1 (stereo not given) | nt | 1% | 0% | 8 | nt | 13µM*
CCOC(=O)C1CCN(C(=O)c2cccc(N3C(=O)NC4CC3(C)Oc3ccc(C)cc34)c2)CC1 (stereo not given) | -17%[46.1 µM] | 0% | 8% | -24 | 1%[46.1 µM] | -11%
CCOC(=O)C(NC(=O)c1ccccc1Cl)(Nc1sc2c(c1C(N)=O)CCC2)C(F)(F)F (stereo not given) | nt | 13% | ? | -30 | 2% | -3%
CCC(C)(C)n1nnnc1C(C(C)C)N(Cc1ccco1)Cc1cc2cc3c(cc2[nH]c1=O)OCO3 (stereo not given) | 2% | -1% | ? | 68 | 16µM* | 22µM*
COc1ccc(-c2noc(N3CCC(C(=O)N4CCN(c5ccccc5F)CC4)CC3)n2)cc1 | -11%[46.1 µM] | nt | 11µM* | -4 | nt | nt
C#CCn1c(=NC(=O)c2cccs2)sc2cccc(OCC)c21 | nt | 5% | -21% | -67* | nt | ?
COCCCCC(=NOCCN)c1ccc(C(F)(F)F)cc1 | nt | nt | -14% | nt | ? | nt
Cc1cccc(CNc2ccc(C(CC(N)=O)NC(=O)c3ccccc3)cc2[N+](=O)[O-])c1 (stereo not given) | nt | 0% | 0% | 5 | nt | ?
CCOc1cc(/C=N/NC(=O)c2cc(-c3cccc(OC)c3)nc3ccccc23)ccc1O | ? | nt | ? | -34 | ? | -21%
COc1ccc(NC(=O)C2(C)Cc3c(-c4cccc(NC(C)=O)c4)ccnc3O2)cn1 (stereo not given) | nt | nt | -16% | -72* | nt | nt
COc1ccc2c(c1)sc1nc(-c3ccccc3)cn12 | 0.5µM* | -14% | 7.9µM* | -98* | 0.71µM* | ?
O=C(COC(=O)CNC(=O)c1ccc([N+](=O)[O-])o1)Nc1ncc(Cl)cc1Cl | ? | -16% | -21% | 1 | -11% | -10%
CCCCCCN(C(=O)CCCCCN1C(=O)NC(c2ccc(-c3ccccc3)cc2)C(C(=O)OCc2ccccc2)=C1C)C(C(=O)NCCCC)C1CCCCC1 (stereo not given) | nt | 0% | nt | 10 | nt | nt
COc1ccccc1N1CCN(c2nc(-c3ccc(C)cc3)nc3ccccc23)CC1 | 1%[46.1 µM] | nt | ? | -21 | nt | nt
COc1cc(=O)n2c(c1C(=O)NC(C)c1ccco1)CCN(Cc1ccccc1C(F)(F)F)CC2 (stereo not given) | nt | nt | -10% | nt | nt | nt
O=C1c2ccccc2C(=O)c2c1ncn2-c1ccccc1 | -3% | 2% | -15% | -68* | ? | ?
Cn1c(=O)c2c(ncn2CC(=O)OCC(=O)NCc2ccc(F)cc2)n(C)c1=O | nt | nt | -11% | -65* | nt | nt
COc1cccc(CNC(=O)CCCn2ccc3cc(S(=O)(=O)N4CCCC4)ccc32)c1 | ? | -4% | -14% | -26 | ? | ?
O=C(NC1CCCCC1)N(Cc1cc2cc3c(cc2[nH]c1=O)OCCO3)C1CCCCC1 | 11% | 7% | -3% | -80* | ? | 11µM*
Cc1ccc2nsnc2c1S(=O)(=O)N1CCN(Cc2ccc3c(c2)OCO3)CC1 | -2% | 0% | nt | -29 | -2% | 22µM*!
CCOC(=O)C(CC)N1CCN(Cc2ccc(F)cc2)C(=O)C1=O (stereo not given) | 8%[46.1 µM] | nt | -25% | 5 | nt | nt
OCCCCCN=c1cc(-c2ccccc2)oc2ccc(Cl)cc12 | ? | -1% | 12% | -62* | ? | ?
SMILES | LASV entry inh | SARS PLpro yeast | FMDV antiviral | HCMV antiviral | MARV entry inh | HCV inhibitor
CCOc1ccc(CCNC(=O)Cn2ncc3c(=O)oc4ccc(C)cc4c32)cc1 | 17%[46.1 µM] | nt | -9% | -2 | -2%[46.1 µM] | nt
Cc1ccc(-c2nc(S(=O)(=O)c3ccccc3)c(SCC(=O)NCC3CCCO3)o2)cc1 (stereo not given) | ? | -2% | -17% | -60* | -11%[46.1 µM] | ?
CC(C)NC(=O)/C(C#N)=C/c1cccc(NC(=O)c2ccccc2Cl)c1 | 7% | -61% | 14µM* | 41 | ? | -2%
COc1ccc(OC)c(NS(=O)(=O)c2ccc(NC(=O)c3ccc(NS(C)(=O)=O)cc3)cc2)c1 | -15% | 8% | -11% | -83* | ? | ?
O=C(Cc1cc(=O)oc2cc(O)ccc12)NN=Cc1ccc(N(CCCl)CCCl)cc1 | ? | nt | -26% | ? | 4.5µM* | -14%
COc1cccc(Cn2c(=O)n(-c3ccccc3C)c(=O)c3c2c2cc(C)ccc2n3C)c1 | ? | nt | -24% | -68* | nt | nt
CC(=O)Nc1ccc(N(C(=O)Cn2nnc3ccccc32)C(C(=O)NCc2ccccc2)c2ccc(C)cc2)cc1 (stereo not given) | ? | nt | -9% | -17 | 12%[46.1 µM] | nt
CCNC(=O)c1ccc(-n2c(-c3ccccc3)cc3c2CCCCC3)cc1 | -21%[46.1 µM] | nt | 21% | -15 | nt | nt
Oc1ccc(Cn2ccnc2)c2cccnc12 | ? | 2% | 11% | -11 | ? | ?
CSc1nsc(SCC(=O)Nc2ccccc2C(=O)O)n1 | 1% | -2% | 39% | -4 | 18µM* | 13%
CN1CCN(c2ccc(-c3cc(O)c4ncccc4c3)cc2)CC1 | nt | -9% | nt | nt | nt | nt
O=C(COc1ccccc1[N+](=O)[O-])Nc1cccc(Cl)c1N1CCOCC1 | ? | ? | 40µM* | -39 | ? | ?
COc1cc(NC(=O)c2ccnc(N)c2)cc(C(=O)Nc2cccc(C(F)(F)F)c2)c1 | nt | 1% | -7% | 21 | nt | -26%
COc1cc(NC(=O)c2cc3cc4ccc(C)cc4nc3o2)cc(OC)c1OC | ? | nt | 3.2µM* | -40 | ? | nt
COc1cccc(CNC(=O)CCCn2nc(C)c3c(C)n(-c4ccc(C)cc4)nc3c2=O)c1OC | 9%[46.1 µM] | 18% | ? | ? | -17%[46.1 µM] | 13µM*
CCOc1ccc(-c2c(C)nn3c(C)c(C(=O)NCC(C)c4ccccc4)cnc23)cc1OCC (stereo not given) | 17%[46.1 µM] | nt | -9% | -14 | nt | nt
c1ccc2c(c1)[IH]c1ccccc1-2 | nt | nt | ? | -100* | nt | 0.028µM*
Cc1c(CCC(=O)O)c(=O)oc2cc3occ(-c4ccc(Br)cc4)c3cc12 | -2% | -6% | -23% | -62* | -22%[46.1 µM] | 7%
C=CCNCCCCOc1ccc(Br)cc1C | 0% | -10% | -16% | -29 | ? | -26%
Cc1ccc(OCC(=O)NCC(c2ccc(Cl)cc2)N2CCCCC2)cc1 (stereo not given) | 21%[46.1 µM] | nt | -20% | -9 | ? | nt
CCOC(=O)c1ccc(NC(=O)CCc2c(C)nc3c(c(C)nn3-c3ccccc3)c2C)cc1 | 3%[46.1 µM] | nt | -22% | -6 | -10%[46.1 µM] | nt
